Compound activity deposited in PubChem by National Center for Advancing Translational Sciences (NCATS).
Sampled rows, rich in hits. Any-hit rate of the full collection: about 17%.
TDP1 cell CPT: DT40-hTDP1 cell growth loss with CPT. 420,000 tested, 12% active. AID 686979. chicken DT40 Tdp1-/-;hTDP1 cells + 20 nM CPT, ATP luminescence, 48 h. Potency, µM (highest dose often 46.2 µM), without a hit: at the highest dose activity change, negative = growth inhibition, actives largely listed as inhibitors; note: % is set by controls: 0 for no effect and ±100 for the full control effect; nearly all actives have a fitted effect of over 55% in size
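Chicken DT40 Tdp1-/- cells stably complemented with human TDP1 were seeded at 400 cells/well in medium containing 20 nM camptothecin, exposed to pin-transferred compounds, and grown at 37 °C for at least 48 hr. Viability was read as ATP luminescence.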
HT1080 IDH1KD tx: HT-1080 IDH1 knockdown cell toxicity (counter line); HT-1080 IDH1 knockdown viability, ATP luminescence, 48 h; Potency, µM (top dose mostly 46.1 µM), for inactives: at the top dose activity, negative = toxicity, hits mostly cytotoxic; 360,000 tested, 2% active;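 note: 0% = DMSO wells and -100% = cell-free medium wells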
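In this qHTS, HT-1080 cells depleted of IDH1 are exposed for 48 h at 37 °C to compound titrations. Toxicity is scored from CellTiter-Glo luminescence, with DMSO as full viability and medium alone as none.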
HT1080NT lethal: kills 2HG-producing HT-1080-NT fibrosarcoma cells | HT-1080-NT fibrosarcoma viability, CellTiter-Glo ATP luminescence, 48 h | Potency, µM (top dose mostly 46.1 µM), for the others: at the top dose activity, negative = less viability, usual class: cytotoxic | 360,000 tested, 1.6% active | AID 686970;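 note: NT is the 2HG producing partner of a matched IDH1 knockdown line; 0% = DMSO-treated cells and -100% = media-only wells without cells; nearly all actives have a fitted effect of over 55% in size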
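Read-out is CellTiter-Glo luminescence after 10 minutes at room temperature, following 48 hours' compound treatment of HT-1080-NT cells (750 cells/well, RPMI, 5% FBS, 37 degrees C).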
HepG2 tox: counter-screen for TGF-b inhibitors: cytotoxicity in HepG2 cells | Potency, µM (doses to about 46.1 µM), for the others: top-dose activity change, negative = cytotoxicity, most hits filed as cytotoxic | HepG2 CAGA-GFP viability, ATP luminescence, 18 h | 410,000 tested, 0.76% active
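HepG2 CAGA-GFP cells (1000/well, DMEM with 1% FBS) received compound, then TGF-beta at 500 pg/mL final, and were incubated 18 hours at 37 degrees C. Viability was read by CellTiter-Glo luminescence. Media-only wells were set as complete cell-killing and DMSO as no toxicity.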
TGFb SMAD3 inh: blocks TGF-b signaling. HepG2 CAGA-GFP TGF-b/SMAD3 reporter, GFP fluorescence, 18 h; TGF-beta stimulated, 500 pg/mL final. Potency, µM (highest dose often 46.1 µM), without a hit: at the highest dose activity, negative = inhibition, hits mostly inhibitors. 410,000 tested, 1.2% active. AID 588855; note: % is set by controls: 0 for no effect and ±100 for the full control effect; nearly all actives have a fitted effect of over 65% in size
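HEPG2 CAGA-GFP reporter cells (1000/well, DMEM with 1% FBS) received compounds, then recombinant TGF-beta at 500 pg/mL final for 18 hours at 37 degrees C. Per-cell GFP summed per well was normalised to unstimulated and stimulated DMSO controls before curve fitting.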
TDP1 cell noCPT: qHTS for Inhibitors of human tyrosyl-DNA phosphodiesterase 1 (TDP1): qHTS in cells in absence of CPT. DT40 Tdp1-/- hTDP1 cells, no CPT, ATP luminescence, 48 h. Potency, µM (highest dose often 46.2 µM), inactives show at the top dose activity change, negative = growth inhibition, usual class: inhibitors. 420,000 tested, 15% active. AID 686978, 2013; note: % is set by controls: 0 for no effect and ±100 for the full control effect; nearly all actives have a fitted effect of over 55% in size
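Stably hTDP1-transfected Tdp1-null chicken DT40 cells were treated with library compounds minus camptothecin and grown for at least 48 hr at 37 °C, after which cellular ATP was quantified by luminescence.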
* marks the source's active call; other numbers are inactive results; ? = inconclusive; . = no result given; [ ] = remark or other dose. Calls come from the whole dose curve; as a rule, active = well fitted curve in the direction sought with a large enough effect; inconclusive = small, poorly fitted or top-dose-only effect, or another doubt; inactive = no such curve, though single readings can be large; an effect the other way counts as inactive or inconclusive. Potency is the fitted concentration of half-maximal effect.

SMILES	TDP1 cell CPT	HT1080 IDH1KD tx	HT1080NT lethal	HepG2 tox	TGFb SMAD3 inh	TDP1 cell noCPT
COc1ccccc1N1CCN(S(=O)(=O)c2c(C)nc3sccn3c2=O)CC1	5.9%	.	.	-2.1%	32.1%	3.1%
CC1(C)CC(=O)C2=C(C1)OC(N)=C([N+](=O)[O-])C2c1cccs1 (configuration not stated)	2.7%	7.6%	0.4%	-1.7%	-4.8%	-13.4%
CN(C(=O)Cn1c(=O)n(CCC(=O)NCc2ccc3c(c2)OCO3)c(=O)c2sccc21)c1ccccc1	-16.2%	.	.	-21.7%	-7.4%	-1.4%
CC(=O)N1CCCC(c2cc(C(=O)Nc3ccccc3)no2)C1 (configuration not stated)	-24.7%	-16.1%	-3.7%	-27.3%	4.2%	?
CCN(C[C@H]1N[C@@](Cc2ccccc2)(C(=O)OC)[C@H]2C(=O)N(Cc3ccccc3)C(=O)[C@@H]12)C(=O)Nc1ccc(C(F)(F)F)cc1	2.59µM*	-19.7%	-22.0%	-0.2%	?	3.66µM*
O=C(/C=C/c1ccccc1F)c1cccc([N+](=O)[O-])c1	?	-24.7%	-13.3%	14.1µM*	?	20.6µM*
CN(CC(=O)NCc1cccs1)CC(=O)Nc1ccccc1Cl	0.3%	2.6%	6.3%	2.8%	3.5%	-13.0%
CSc1ccc(CN2CCC2(C)C(=O)NC2CCN(Cc3ccccc3)CC2)cc1 (configuration not stated)	25.9µM*	-7.1%	-8.6%	-29.4%	0.5%	18.4µM*
Cc1c(N=C2N=C(NC(=O)c3ccc(F)cc3)c3ccccc32)c(=O)n(-c2ccccc2)n1C	16.4µM*	24.7%	?	11.8%	10.6%	23.1µM*
CCCN1C(=O)/C(=C/c2cc(C)n(C)c2C)SC1=Nc1ccc(OC)cc1	13µM*	-22.3%	?	5.1%	-2.9%	9.2µM*
O=C1CC(/C=C/c2ccncc2)=Nc2ccccc2N1	5.8µM*	?	?	-19.0%	-21.2%	5.8µM*
Cc1cccc(C(=O)OCC(=O)c2c(N)n(CC(C)C)c(=O)n(C)c2=O)c1O	23.1µM*	-27.3%	?	-6.2%	-5.2%	23.1µM*
COc1ccc(S(=O)(=O)N2CCOCC2)cc1NC(=O)c1ccc(S(=O)(=O)N(C)c2ccccc2OC)cc1	?	-1.0%	1.4%	12.6%	8.0%	?
CCOc1ccc(-c2cc(-c3nc(-c4ccc(C)cc4)no3)[nH]n2)cc1	?	.	.	2.1%	4.2%	?
COc1ccc(Cn2nnnc2C(c2ccc(N(C)C)cc2)N2CCC(C(N)=O)CC2)cc1 (configuration not stated)	1.7%	-0.6%	-4.6%	-4.8%	-3.0%	-7.8%
COc1cc(C)c(Br)cc1S(=O)(=O)N1CCCC1	-9.4%	-1.2%	-6.0%	-6.8%	17.4%	?
O=c1c2ccccc2nc(-c2ccco2)n1CCCn1ccnc1	-25.1%	-19.3%	-0.5%	-0.7%	2.6%	-7.5%
CCOc1ccc(NC(=O)C(C)Oc2ccc(C#N)cc2)cc1S(=O)(=O)N1CCCC1 (configuration not stated)	-15.8%	0.7%	-0.7%	-22.5%	?	-18.5%
CN1CCCN(c2cc(-c3ccc4ccccc4c3)nc3ccnn23)CC1	20.6µM*	0.0%	?	-7.6%	21.4%	20.6µM*
Cc1csc(N2C(=O)C3C4CCC(O4)C3C2=O)n1 (configuration not stated)	7.2%	0.0%	17.4%	-4.1%	0.0%	-8.4%
CCOC(=O)C[C@H]1c2ccccc2S(=O)(=O)N1Cc1ccc(Cl)cc1	11.2µM*	3.6%	0.0%	-5.7%	?	17.8µM*
O=C(CCC1N=C2c3ccccc3N=C(SCc3ccc(Cl)cc3)N2C1=O)N1CCN(c2ccccc2)CC1 (configuration not stated)	16.4µM*	.	.	-1.3%	-3.7%	20.6µM*
Cn1cc(S(=O)(=O)NC[C@H]2O[C@@H](n3cnc4c(N)ncnc43)[C@H](O)[C@@H]2O)cn1	2.1%	4.3%	-0.7%	-1.0%	-1.6%	-4.4%
CC(C)c1ccccc1-n1c(SCc2cc(=O)oc3ccc4ccccc4c23)nnc1-c1cccnc1	?	?	-25.6%	13.5%	-33.6%	14.6µM*
COc1cc(SC)ccc1C(=O)OC(C)C(=O)Nc1ccc(NC(C)=O)cc1 (configuration not stated)	-6.9%	1.2%	-0.3%	6.8%	-26.8%	?
SMILES	TDP1 cell CPT	HT1080 IDH1KD tx	HT1080NT lethal	HepG2 tox	TGFb SMAD3 inh	TDP1 cell noCPT
C/C=C1\COC(C(=O)NCCN2CCCC2)(C(F)(F)F)C=C1C=C1CCCCC1 (configuration not stated)	18.4µM*	-13.2%	-9.1%	-82.4%	?	20.6µM*
Cc1nc(/C=C/c2ccccc2)[nH]c(=O)c1-c1ccccc1	10.3µM*	-23.6%	?	24.9%	-4.0%	?
CN(c1ccccc1C(=O)Nc1cccc(Br)c1)S(=O)(=O)c1ccccc1	?	-7.7%	0.8%	-32.2%	-19.8%	?
CCC(=O)Nc1cccc(C(=O)/C=C/c2ccccc2)c1	4.11µM*	?	?	-94.7%	?	5.17µM*
CCOC(=O)Cc1csc(NC(=O)c2cccc(OC)c2)n1	-29.4%	0.1%	5.0%	-5.4%	-30.9%	?
N#C/C(=C/c1ccc(N2CCCC2)c([N+](=O)[O-])c1)c1nc2ccccc2[nH]1	13µM*	-0.7%	4.9%	-19.0%	32.1%	14.6µM*
Cc1cc(C)c(C)c(OC(=O)c2sc(Cl)nc2C)c1	7.31µM*	-20.9%	-10.1%	1.3%	-0.3%	8.2µM*
CCOC(=O)C1CCN(c2nc3c(S(=O)(=O)c4ccccc4)nnn3c3ccc(Cl)cc23)CC1	23.1µM*	.	.	-0.4%	26.5%	14.6µM*
